Laboratory results: PubChem BioAssay (NCATS)
Results filed as inconclusive are left out. A number with no mark means an inactive call. Active and inactive are the calls of the source. The call rests on the fitted dose curve; in most records, active means well fitted curve in the direction sought with a large enough effect; inconclusive means small, poorly fitted or top-dose-only effect, or another doubt; inactive means no such curve, though single readings can be large; an effect the other way counts as inactive or inconclusive.

Key:
[1] = Quantitative High-Throughput drug screen in 47 multiple myeloma cell lines against the NCATS MIPE library collection: KHM11_PLB cell viability assay (AID 1918962); further: nearly all actives have a fitted effect of over 35% in size
Procedure, shortened: (§1)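 qHTS of the MIPE 4.0 collection: 500 myeloma cells/well, 48 h drug exposure at 37C in 5% CO2, then CellTiter-Glo for 5 min at room temperature before luminescence reading.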

[2] = Quantitative High-Throughput drug screen in 47 multiple myeloma cell lines against the NCATS MIPE library collection: JIM3_ECACC cell viability assay (AID 1918963; further: nearly all actives have a fitted effect of over 35% in size)
Procedure, shortened: as §1

[3] = Quantitative High-Throughput drug screen in 47 multiple myeloma cell lines against the NCATS MIPE library collection: JJN3_DSMZ cell viability assay (AID 1918966; further: nearly all actives have a fitted effect of over 50% in size)
Procedure, shortened: (§2)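 Luminescent ATP measurement with CellTiter-Glo gives viability, scaled between DMSO-only wells (100%) and media-only wells (0%). Cells, 500 per well, faced library compounds for 48 hours at 37C.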

[4] = Quantitative High-Throughput drug screen in 47 multiple myeloma cell lines against the NCATS MIPE library collection: KMS12BM_JCRB cell viability assay (AID 1918971); further: nearly all actives have a fitted effect of over 35% in size
Procedure, shortened: as §2

[5] = Quantitative High-Throughput drug screen in 47 multiple myeloma cell lines against the NCATS MIPE library collection: KMS21BM_JCRB cell viability assay (AID 1918974); conditions: ATP luminescence, 48 h; viability: at 45.8 µM (top of the series) unless noted
Procedure, shortened: as §2

[6] = Quantitative High-Throughput drug screen in 47 multiple myeloma cell lines against the NCATS MIPE library collection: NCIH929_DSMZ cell viability assay (AID 1918978); further: nearly all actives have a fitted effect of over 35% in size
Procedure, shortened: (§3)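 qHTS format: cells plated (500/well), pin-dosed with MIPE 4.0 compounds, kept 48 h at 37 °C. Readout was CellTiter-Glo luminescence, median RLU.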

[7] = Quantitative High-Throughput drug screen in 47 multiple myeloma cell lines against the NCATS MIPE library collection: OCIMY1_PLB cell viability assay (AID 1918979); further: nearly all actives have a fitted effect of over 35% in size
Procedure, shortened: as §3

[8] = Quantitative High-Throughput drug screen in 47 multiple myeloma cell lines against the NCATS MIPE library collection: MM1S_ATCC cell viability assay (AID 1918980); further: nearly all actives have a fitted effect of over 45% in size
Procedure, shortened: as §3

[9] = Quantitative High-Throughput drug screen in 47 multiple myeloma cell lines against the NCATS MIPE library collection: MM1R_ATCC cell viability assay (AID 1918981); further: nearly all actives have a fitted effect of over 35% in size
Procedure, shortened: as §3

[10] = Quantitative High-Throughput drug screen in 47 multiple myeloma cell lines against the NCATS MIPE library collection: JIM1_ECACC cell viability assay (AID 1918964)
Procedure, shortened: as §2

[11] = Quantitative High-Throughput drug screen in 47 multiple myeloma cell lines against the NCATS MIPE library collection: INA6_PLB cell viability assay (AID 1918965; further: nearly all actives have a fitted effect of over 55% in size)
Procedure, shortened: as §2

[12] = Quantitative High-Throughput drug screen in 47 multiple myeloma cell lines against the NCATS MIPE library collection: H1112_PLB cell viability assay (AID 1918967; further: nearly all actives have a fitted effect of over 30% in size)
Procedure, shortened: as §2

[13] = Quantitative High-Throughput drug screen in 47 multiple myeloma cell lines against the NCATS MIPE library collection: Karpas25_ECACC cell viability assay (AID 1918968; further: nearly all actives have a fitted effect of over 35% in size)
Procedure, shortened: as §2

[14] = Quantitative High-Throughput drug screen in 47 multiple myeloma cell lines against the NCATS MIPE library collection: KMS27_JCRB cell viability assay (AID 1918970); further: nearly all actives have a fitted effect of over 30% in size
Procedure, shortened: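 CellTiter-Glo luminescence after 48 h drug exposure at 37 °C; 500 cells/well, 1536-well format, pin-tool compound addition; DMSO = 100%, media-only = 0% viability.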

[15] = Quantitative High-Throughput drug screen in 47 multiple myeloma cell lines against the NCATS MIPE library collection: KMS12PE_JCRB cell viability assay (AID 1918972); further: nearly all actives have a fitted effect of over 30% in size
Procedure, shortened: as §2

[16] = Quantitative High-Throughput drug screen in 47 multiple myeloma cell lines against the NCATS MIPE library collection: KMS20_JCRB cell viability assay (AID 1918973); further: nearly all actives have a fitted effect of over 45% in size
Procedure, shortened: as §2

[17] = Quantitative High-Throughput drug screen in 47 multiple myeloma cell lines against the NCATS MIPE library collection: KMS26_JCRB cell viability assay (AID 1918975); further: nearly all actives have a fitted effect of over 45% in size
Procedure, shortened: as §2

[18] = Quantitative High-Throughput drug screen in 47 multiple myeloma cell lines against the NCATS MIPE library collection: MMM1_PLB cell viability assay (AID 1918976); further: nearly all actives have a fitted effect of over 35% in size
Procedure, shortened: as §3

[19] = Quantitative High-Throughput drug screen in 47 multiple myeloma cell lines against the NCATS MIPE library collection: LP1_DSMZ cell viability assay (AID 1918982); further: nearly all actives have a fitted effect of over 35% in size
Procedure, shortened: as §3

[20] = Quantitative High-Throughput drug screen in 47 multiple myeloma cell lines against the NCATS MIPE library collection: MOLP8_DSMZ cell viability assay (AID 1918977); further: nearly all actives have a fitted effect of over 45% in size
Procedure, shortened: as §3
Potency means the concentration at half of the fitted maximal effect.

SMILES | Potency [1] | Potency [2] | Potency [3] | Potency [4] | Potency [5] | Potency [6] | Potency [7] | Potency [8] | Potency [9] | Potency [10] | Potency [11] | Potency [12] | Potency [13] | Potency [14] | Potency [15] | Potency [16] | Potency [17] | Potency [18] | Potency [19] | Potency [20]
O=C(O)C1(Cc2cccc(Nc3nccs3)n2)CCC(Oc2cccc(Cl)c2F)CC1 (stereo not given) | 0.264 µM (active) | 0.935 µM (active) | inactive | 1.32 µM (active) | 23.5 nM (active) | inactive | inactive | 0.332 µM (active) | 0.469 µM (active) |  |  |  |  |  |  |  |  |  |  | 
COCCOc1ccc2c(c1)ncn2-c1ccc2cccc(N3CCC(N)CC3)c2n1 | 9.35 µM (active) |  | 4.18 µM (active) | 9.35 µM (active) |  | 1.66 µM (active) | 2.64 µM (active) | 3.72 µM (active) | 1.66 µM (active) | 5.9 µM (active) | 46.9 nM (active) | 6.62 µM (active) | 0.0662 µM (active) | 1.66 µM (active) | 0.0372 µM (active) | 0.0743 µM (active) | 13.2 µM (active) | 23.5 µM (active) | 2.09 µM (active) | 
CNC(=O)c1ccc(-c2cnc3ncc(Cc4ccc5ncccc5c4)n3n2)cc1F | inactive | inactive | 5.9 µM (active) |  |  | inactive | inactive | inactive |  |  |  |  |  |  |  |  | inactive |  | inactive | 
CC(C)(C)c1cc(C(C)(C)C)c(NC(=O)c2c[nH]c3ccccc3c2=O)cc1O | inactive | inactive |  |  | inactive | inactive | inactive | inactive | inactive |  | inactive | inactive | inactive |  | inactive | inactive |  |  | inactive | 
Fc1cc(-c2cccc3ncc(-c4cnn(C5CCNCC5)c4)nc23)cc(F)c1CN1CCOCC1 | 6.62 µM (active) | 16.6 µM (active) | 16.6 µM (active) | 18.7 µM (active) |  | 8.33 µM (active) |  | 20.9 µM (active) | 20.9 µM (active) |  |  |  | 7.43 µM (active) | 8.33 µM (active) | 6.62 µM (active) | 5.26 µM (active) | 26.4 µM (active) | 23.5 µM (active) |  | 18.7 µM (active)
NC(=O)c1c(OCc2c(F)cc(Br)cc2F)nsc1NC(=O)NCCCCN1CCCC1 | 9.35 µM (active) | 26.4 µM (active) | 20.9 µM (active) | 18.7 µM (active) |  | 9.35 µM (active) |  | 2.96 µM (active) |  |  |  |  | 8.33 µM (active) | inactive |  | 7.43 µM (active) |  |  |  | 26.4 µM (active)
CCN1CCN(Cc2ccc(-c3cc4c(N[C@H](C)c5ccccc5)ncnc4[nH]3)cc2)CC1 | 5.9 µM (active) | 0.469 µM (active) |  |  |  |  | 3.32 µM (active) |  |  |  |  |  | 2.09 µM (active) | 0.0166 µM (active) | 0.0469 µM (active) |  | 0.935 µM (active) | 18.7 µM (active) |  | 
COc1cc(C(=O)N2CCC(N3CCN(C)CC3)CC2)ccc1Nc1ncc2c(n1)N(C)c1ccccc1C(=O)N2C | 7.43 µM (active) | 14.8 µM (active) | 3.72 µM (active) | 1.87 µM (active) |  | 4.18 µM (active) | 7.43 µM (active) | 6.62 µM (active) | 6.62 µM (active) |  | 935 nM (active) |  | 11.8 µM (active) |  | 1.66 µM (active) | 13.2 µM (active) | 1.66 µM (active) | 1.66 µM (active) |  | 2.09 µM (active)
Nc1ncnc2c1c(-c1cnc3[nH]ccc3c1)nn2C1CCCC1 | 0.296 µM (active) |  | 2.35 µM (active) | 0.743 µM (active) | 1050 nM (active) | 0.235 µM (active) | 1.87 µM (active) | 2.96 µM (active) |  | 0.526 µM (active) | 209 nM (active) | 6.62 µM (active) | 0.209 µM (active) | 0.209 µM (active) | 0.935 µM (active) | 0.0833 µM (active) | 10.5 µM (active) | 0.187 µM (active) | 0.148 µM (active) | 0.105 µM (active)
CN(C)c1nc(Cc2ccc(NC(=O)c3ccc4ccccc4c3)cc2)nc(Cl)c1CC(=O)O | inactive | inactive |  |  |  | inactive |  | 2.96 µM (active) |  |  | inactive | inactive | inactive | 0.0526 µM (active) | 16.6 µM (active) | inactive | inactive |  | inactive | inactive
Cc1[nH]c2ccccc2c1CCNCc1ccc(C=CC(=O)NO)cc1 | 0.148 µM (active) | 0.235 µM (active) | 0.0935 µM (active) | 0.059 µM (active) |  | 0.0526 µM (active) | 0.166 µM (active) | 0.0743 µM (active) | 0.0296 µM (active) |  | 13.2 nM (active) |  | 0.0209 µM (active) |  | 0.0526 µM (active) |  | 0.0662 µM (active) |  |  | 0.0526 µM (active)
CC[C@@H]1C(=O)N(C)c2cnc(Nc3ccc(C(=O)NC4CCC(N5CCN(CC6CC6)CC5)CC4)cc3OC)nc2N1C(C)C (stereo not given in full) | 8.33 µM (active) | 0.0418 µM (active) | 2.64 µM (active) | 0.0743 µM (active) | 935 nM (active) | 1.32 µM (active) | 0.264 µM (active) | 1.32 µM (active) |  |  | 187 nM (active) |  | 5.26 µM (active) |  | 2.96 µM (active) | 4.18 µM (active) | 5.26 µM (active) | 7.43 µM (active) |  | 3.72 µM (active)
Clc1cccc(-n2nnnc2NCc2ccccc2Oc2ccccn2)c1Cl | inactive | inactive |  |  |  | inactive | inactive | inactive | inactive |  | inactive | inactive |  |  |  |  |  |  |  | 
COc1ccc(CC2SC(=O)NC2=O)cc1C(=O)NCc1ccc(C(F)(F)F)cc1 (stereo not given) | inactive | inactive | inactive | inactive |  | inactive |  |  | inactive |  |  | inactive | 5.9 µM (active) | inactive |  |  |  |  | inactive | inactive
CC(O)C1C(=O)N2C(C(=O)O)=C(SC3CNC(C(=O)N(C)C)C3)C(C)C12 (stereo not given) | inactive | inactive |  | inactive |  | inactive |  |  |  |  | inactive | inactive |  | inactive |  |  |  |  |  | 
COc1cc2ncnc(Nc3ccc(F)c(Cl)c3)c2cc1NC(=O)C=CCN1CCCCC1 | 3.32 µM (active) |  | 20.9 µM (active) | 18.7 µM (active) |  | 4.69 µM (active) | 26.4 µM (active) | 13.2 µM (active) | 16.6 µM (active) | 10.5 µM (active) | 3720 nM (active) | 8.33 µM (active) | 2.96 µM (active) | 4.18 µM (active) | 1.87 µM (active) | 2.96 µM (active) | 18.7 µM (active) | 18.7 µM (active) |  | 18.7 µM (active)
Nc1cccc(-c2cc3c(Oc4cccc(O)c4)ncnc3[nH]2)c1 | 16.6 µM (active) | 16.6 µM (active) |  |  |  | 23.5 µM (active) | inactive | 3.32 µM (active) |  |  | 8330 nM (active) |  | 18.7 µM (active) |  | inactive | 18.7 µM (active) |  |  |  | 
